# Test results: PubChem BioAssay (EPA / NIEHS)
# Results filed as inconclusive are left out. Active and inactive are the calls of the source. How the source made its calls: active means hit-call score of the fitted dose curve at least 0.9, where 1 is the maximum; inconclusive means response in the unintended direction; inactive means score below 0.9.
# Assay: CCTE_Mundy_HCI_hNP1_CellTiter: CCTE's Cell Titer-Glo 2 Assay in human neuroprogenitor cells for Viability, Mundy Lab (AID 2284241)
# Experimental: CCTE_Mundy_HCI_hNP1_CellTiter is a multiplexed, cell-based-readout assay that uses neural stem cells derived from a neuroepithelial cell lineage of WA09 embryonic cells with measurements taken at […] after chemical dosing in a microplate: 96-well plate.CCTE_Mundy_HCI_hNP1_CellTiter is one component of the CCTE_Mundy_HCI_hNP1_CellTiter assay. It measures cell viability related to ATP content using Luminescent Reporter.Data from the assay component CCTE_Mundy_HCI_hNP1_CellTiter was analyzed at the endpoint CCTE_Mundy_HCI_hNP1_CellTiter in the positive analysis fitting direction relative to DMSO as the negative control and baseline of activity. Using a type of viability reporter, loss -of-signal activity can be used to understand viability effects.
# Human neural progenitor cells (hNP1) were obtained as cryopreserved cells from ArunA Biomedical, Athens Georgia. Cells are plated on pre-coated poly-L-ornithine/laminin clear bottom and opaque 96 well plates (day 0). Plates are placed in a 37 °C, 5% CO2 incubator for 40 to 44 hours at which time plates are removed from the incubator and 10 uL of a freshly made chemical solution is added to each well. Cell viability was based on number of cells per field or determined in sister plates using the CellTiter-Glo luminescent assay (Promega) which measures the amount of ATP present in each well. Twenty-four hours after chemical treatment, 50ul of CellTiter-Glo assay buffer was added to each well and the plate incubated for 30min at room temperature. Luminescence was then recorded in each well using a FLUOstar Optima plate reader (BMG LABTECH, Cary, NC).
row,Compound,outcome
1,O=C(O)CCC(F)(F)C(F)(F)C(F)(F)F,inactive
2,OCCCCC(F)(F)C(F)(F)C(F)(F)C(F)(F)F,inactive
3,O=C(O)CCC(F)(F)C(F)(F)C(F)(F)C(F)(F)C(F)(F)C(F)(F)C(F)(F)F,inactive
4,CCN(CCO)S(=O)(=O)C(F)(F)C(F)(F)C(F)(F)C(F)(F)C(F)(F)C(F)(F)C(F)(F)C(F)(F)F,inactive
5,C=CC(=O)OCC(F)(F)C(F)(F)C(F)(F)COC(=O)C=C,inactive
6,O=C(O)C(F)(F)C(F)(F)C(F)(F)OC(F)(F)F,inactive
7,NC(=O)C(F)(F)C(F)(F)C(F)(F)C(F)(F)C(F)(F)C(F)(F)C(F)(F)F,inactive
8,O=C(O)C(F)(F)C(F)(F)C(F)(F)OC(F)(C(F)(F)F)C(F)(F)F,inactive
9,O=C(F)C1(F)C(F)(F)C(F)(F)C(F)(F)C(F)(F)C1(F)F,inactive
10,NC(O)(C(F)(F)F)C(F)(F)F,inactive
11,OCCCC(F)(F)C(F)(F)C(F)(F)C(F)(F)C(F)(F)C(F)(F)C(F)(F)C(F)(F)F,inactive
